Data: ChEMBL document CHEMBL3988442, “University of Dundee, Small-Polar-MMV Screening Library” (2021)
For some assays here: Potency and affinity values are given separately.

Key:
Parameters in all cases: scale not given: direction of the effect not stated beside the values
[1] = target: Protein translocase subunit SecA (Escherichia coli (strain K12)) (UniProt P10408); test: Assay to Identify E. coli SecA ATPase Inhibitors; assay type: functional; conditions: 30 µM
[2] = target: T1, Ubiquitin-activating enzyme e1, putative (Leishmania donovani (strain BPK282A1)) (UniProt E9BSI1); test: Leishmania donovani Ubiquitin Activating Enzyme (LdE1); assay type: functional; conditions: 30 µM
T1 sequence (whole entry): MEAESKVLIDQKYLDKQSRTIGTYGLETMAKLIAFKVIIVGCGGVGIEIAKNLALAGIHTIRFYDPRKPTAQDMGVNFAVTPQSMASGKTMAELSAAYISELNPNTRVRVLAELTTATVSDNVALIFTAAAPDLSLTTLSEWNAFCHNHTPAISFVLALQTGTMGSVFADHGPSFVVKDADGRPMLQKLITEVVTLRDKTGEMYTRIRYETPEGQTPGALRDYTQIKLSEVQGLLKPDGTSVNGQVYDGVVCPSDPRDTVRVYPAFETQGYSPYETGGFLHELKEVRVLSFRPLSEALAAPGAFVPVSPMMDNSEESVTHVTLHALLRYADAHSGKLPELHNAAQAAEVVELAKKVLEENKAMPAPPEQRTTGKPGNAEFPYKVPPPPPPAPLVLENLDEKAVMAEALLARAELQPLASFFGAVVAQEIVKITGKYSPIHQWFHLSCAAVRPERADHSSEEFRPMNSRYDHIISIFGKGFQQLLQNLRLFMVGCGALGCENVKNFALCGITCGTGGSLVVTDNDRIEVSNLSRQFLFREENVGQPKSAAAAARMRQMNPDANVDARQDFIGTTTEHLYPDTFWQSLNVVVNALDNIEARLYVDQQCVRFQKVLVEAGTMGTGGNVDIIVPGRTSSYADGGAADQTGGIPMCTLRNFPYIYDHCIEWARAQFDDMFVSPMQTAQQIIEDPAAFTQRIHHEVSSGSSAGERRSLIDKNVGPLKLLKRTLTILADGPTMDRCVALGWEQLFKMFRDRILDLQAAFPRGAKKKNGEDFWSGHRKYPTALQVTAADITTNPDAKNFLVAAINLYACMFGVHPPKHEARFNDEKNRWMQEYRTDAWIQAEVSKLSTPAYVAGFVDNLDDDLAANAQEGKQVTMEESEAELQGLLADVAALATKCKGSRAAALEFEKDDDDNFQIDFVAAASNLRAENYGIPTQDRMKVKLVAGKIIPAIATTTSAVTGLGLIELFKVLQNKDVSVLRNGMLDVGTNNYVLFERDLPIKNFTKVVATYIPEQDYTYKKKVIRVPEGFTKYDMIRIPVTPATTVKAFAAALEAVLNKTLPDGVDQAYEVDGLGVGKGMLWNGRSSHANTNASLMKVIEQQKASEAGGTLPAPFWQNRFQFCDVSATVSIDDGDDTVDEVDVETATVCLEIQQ

[3] = target: Sialic acid-binding Ig-like lectin 9 (Homo sapiens) (UniProt Q9Y336); test: Hs-Siglec9 ALPHAscreen SOP 20170721; conditions: 10 µM
Chain of Sialic acid-binding Ig-like lectin 9 (Homo sapiens) (Q9Y336 whole entry): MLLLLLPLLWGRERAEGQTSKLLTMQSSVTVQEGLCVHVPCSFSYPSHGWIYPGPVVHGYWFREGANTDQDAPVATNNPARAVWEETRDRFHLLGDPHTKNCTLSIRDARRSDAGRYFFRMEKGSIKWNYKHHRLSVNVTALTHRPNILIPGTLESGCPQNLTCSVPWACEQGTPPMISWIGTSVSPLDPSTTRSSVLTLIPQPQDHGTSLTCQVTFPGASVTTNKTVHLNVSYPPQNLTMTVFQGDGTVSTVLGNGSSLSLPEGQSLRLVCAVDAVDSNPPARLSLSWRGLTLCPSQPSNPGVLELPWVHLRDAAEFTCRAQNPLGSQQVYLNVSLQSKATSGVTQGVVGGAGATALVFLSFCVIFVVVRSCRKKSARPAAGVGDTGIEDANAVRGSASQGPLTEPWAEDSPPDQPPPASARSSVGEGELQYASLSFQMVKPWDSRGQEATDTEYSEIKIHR

Trypanosoma cruzi = test: Trypanosoma cruzi phosphomannomutase and mannose-1-phosphate guanylyltransferase assay; assay type: functional; conditions: 10 µM
[4] = target: T2, Arginase-2, mitochondrial (Homo sapiens) (UniProt P78540); test: in vitro enzyme assay to detect the production of urea directly proportional to the activity of Arginase II; assay type: functional; conditions: 33.3 µM; further: in the data most compounds retested in dose-response had high values
T2 sequence (whole entry): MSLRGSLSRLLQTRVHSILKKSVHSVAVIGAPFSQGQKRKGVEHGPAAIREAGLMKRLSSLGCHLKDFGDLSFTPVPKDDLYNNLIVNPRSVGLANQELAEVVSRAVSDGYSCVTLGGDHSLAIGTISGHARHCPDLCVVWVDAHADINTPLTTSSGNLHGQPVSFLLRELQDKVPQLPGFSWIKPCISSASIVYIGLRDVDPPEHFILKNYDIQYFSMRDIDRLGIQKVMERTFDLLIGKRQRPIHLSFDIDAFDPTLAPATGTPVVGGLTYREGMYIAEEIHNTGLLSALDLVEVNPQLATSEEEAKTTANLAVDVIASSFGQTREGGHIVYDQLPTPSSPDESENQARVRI

[5] = target: T3, Proteasome subunit beta (Trypanosoma cruzi) (UniProt O96673); test: Trypanosoma cruzi proteasome chymotrypsin-like activity (TcProtChymo) assay.; further: in the data most compounds retested in dose-response had high values; assay type: functional; conditions: 9.37 µM
T3 sequence (whole entry): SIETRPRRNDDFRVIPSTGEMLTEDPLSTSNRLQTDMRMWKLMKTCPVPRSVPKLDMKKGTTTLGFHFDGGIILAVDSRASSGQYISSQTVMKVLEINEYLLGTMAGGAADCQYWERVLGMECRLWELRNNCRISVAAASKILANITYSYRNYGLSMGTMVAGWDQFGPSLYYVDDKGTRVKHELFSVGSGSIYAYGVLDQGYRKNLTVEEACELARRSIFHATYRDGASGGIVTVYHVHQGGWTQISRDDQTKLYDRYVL

Homo sapiens = organism: Homo sapiens; test: To identify inhibition of the IFN signalling (Jak-Stat) pathway via expression of an eGFP reporter gene under the control of an IFN-stimulated response element (ISRE) containing MxA promoter.; assay type: functional; conditions: 30 µM
[6] = target: T4, Tyrosyl-tRNA synthetase, putative (Trypanosoma cruzi (strain CL Brener)) (UniProt Q4DSP6); test: Trypanosoma cruzi tyrosyl tRNA synthetase (TcYRS) _High Tyrosine SOP; assay type: functional; conditions: 30 µM; further: in the data most compounds retested in dose-response had high values
T4 sequence (whole entry): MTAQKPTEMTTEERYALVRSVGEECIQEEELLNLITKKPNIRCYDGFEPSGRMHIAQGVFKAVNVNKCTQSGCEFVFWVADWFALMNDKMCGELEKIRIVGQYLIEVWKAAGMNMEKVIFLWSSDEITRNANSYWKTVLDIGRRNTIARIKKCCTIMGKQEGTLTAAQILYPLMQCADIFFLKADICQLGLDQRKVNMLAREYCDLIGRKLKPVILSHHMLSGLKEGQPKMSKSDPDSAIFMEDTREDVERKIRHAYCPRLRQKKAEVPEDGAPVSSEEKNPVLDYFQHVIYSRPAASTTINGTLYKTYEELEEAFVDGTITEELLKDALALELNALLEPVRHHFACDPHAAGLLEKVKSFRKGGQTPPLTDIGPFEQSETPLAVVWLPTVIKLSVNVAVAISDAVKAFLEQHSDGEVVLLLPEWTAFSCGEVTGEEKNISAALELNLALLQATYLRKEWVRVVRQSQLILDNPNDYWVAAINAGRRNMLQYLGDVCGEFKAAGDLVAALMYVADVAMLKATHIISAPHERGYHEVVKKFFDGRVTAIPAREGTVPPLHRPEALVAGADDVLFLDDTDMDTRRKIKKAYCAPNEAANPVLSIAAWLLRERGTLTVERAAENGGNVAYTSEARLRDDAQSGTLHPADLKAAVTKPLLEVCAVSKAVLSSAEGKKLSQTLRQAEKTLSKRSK

[7] = target: T4, Tyrosyl-tRNA synthetase, putative (Trypanosoma cruzi (strain CL Brener)); test: Trypanosoma cruzi tyrosyl tRNA synthetase (TcYRS) SOP; assay type: functional; conditions: 30 µM
[8] = target: Chromo domain-containing protein 1 (Saccharomyces cerevisiae (strain ATCC 204508 / S288c) (Baker's yeast)) (UniProt P32657); test: ScCHD-1 Enzyme Inhibition Assay; assay type: functional; conditions: 30 µM; further: in the data most compounds retested in dose-response had high values
Chain of Chromo domain-containing protein 1 (Saccharomyces cerevisiae (strain ATCC 204508 / S288c) (Baker's yeast)) (P32657 whole entry, the tested form may be a part): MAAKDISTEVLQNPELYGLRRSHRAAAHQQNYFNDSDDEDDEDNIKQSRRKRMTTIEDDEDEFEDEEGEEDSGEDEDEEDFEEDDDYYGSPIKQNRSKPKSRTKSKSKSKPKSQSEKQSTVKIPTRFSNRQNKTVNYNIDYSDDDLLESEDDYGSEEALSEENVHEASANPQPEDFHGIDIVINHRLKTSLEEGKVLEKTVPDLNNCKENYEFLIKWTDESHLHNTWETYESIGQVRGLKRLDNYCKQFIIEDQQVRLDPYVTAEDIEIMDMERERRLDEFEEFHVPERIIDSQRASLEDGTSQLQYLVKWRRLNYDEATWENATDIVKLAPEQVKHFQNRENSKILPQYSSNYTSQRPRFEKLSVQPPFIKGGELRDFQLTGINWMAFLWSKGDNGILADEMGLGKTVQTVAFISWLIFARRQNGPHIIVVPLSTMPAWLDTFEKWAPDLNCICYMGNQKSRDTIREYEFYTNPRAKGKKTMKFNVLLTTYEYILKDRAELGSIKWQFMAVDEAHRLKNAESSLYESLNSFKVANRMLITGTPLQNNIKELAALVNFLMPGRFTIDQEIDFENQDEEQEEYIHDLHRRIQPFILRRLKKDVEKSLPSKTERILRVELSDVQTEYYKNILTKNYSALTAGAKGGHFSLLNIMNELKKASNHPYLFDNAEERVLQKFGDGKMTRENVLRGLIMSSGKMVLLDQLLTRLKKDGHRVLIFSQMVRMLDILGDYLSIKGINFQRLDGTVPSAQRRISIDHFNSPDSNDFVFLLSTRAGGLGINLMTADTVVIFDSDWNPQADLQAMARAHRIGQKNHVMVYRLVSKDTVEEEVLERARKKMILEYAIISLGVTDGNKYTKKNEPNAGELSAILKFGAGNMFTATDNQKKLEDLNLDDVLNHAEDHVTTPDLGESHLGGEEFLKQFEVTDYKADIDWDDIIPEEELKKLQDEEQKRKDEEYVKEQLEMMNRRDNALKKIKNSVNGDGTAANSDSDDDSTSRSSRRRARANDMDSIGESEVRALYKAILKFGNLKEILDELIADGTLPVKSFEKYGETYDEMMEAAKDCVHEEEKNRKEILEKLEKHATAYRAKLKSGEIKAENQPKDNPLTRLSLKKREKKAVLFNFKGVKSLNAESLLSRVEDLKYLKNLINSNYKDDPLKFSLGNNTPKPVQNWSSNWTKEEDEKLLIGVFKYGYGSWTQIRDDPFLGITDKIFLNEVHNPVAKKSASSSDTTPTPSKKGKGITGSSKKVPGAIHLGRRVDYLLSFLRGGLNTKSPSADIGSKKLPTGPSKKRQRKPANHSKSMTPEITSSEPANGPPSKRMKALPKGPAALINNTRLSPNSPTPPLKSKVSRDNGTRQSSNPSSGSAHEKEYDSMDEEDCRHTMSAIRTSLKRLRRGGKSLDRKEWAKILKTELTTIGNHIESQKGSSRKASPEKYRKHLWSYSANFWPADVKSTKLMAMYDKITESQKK

Chain of Protein translocase subunit SecA (Escherichia coli (strain K12)) (P10408 whole entry): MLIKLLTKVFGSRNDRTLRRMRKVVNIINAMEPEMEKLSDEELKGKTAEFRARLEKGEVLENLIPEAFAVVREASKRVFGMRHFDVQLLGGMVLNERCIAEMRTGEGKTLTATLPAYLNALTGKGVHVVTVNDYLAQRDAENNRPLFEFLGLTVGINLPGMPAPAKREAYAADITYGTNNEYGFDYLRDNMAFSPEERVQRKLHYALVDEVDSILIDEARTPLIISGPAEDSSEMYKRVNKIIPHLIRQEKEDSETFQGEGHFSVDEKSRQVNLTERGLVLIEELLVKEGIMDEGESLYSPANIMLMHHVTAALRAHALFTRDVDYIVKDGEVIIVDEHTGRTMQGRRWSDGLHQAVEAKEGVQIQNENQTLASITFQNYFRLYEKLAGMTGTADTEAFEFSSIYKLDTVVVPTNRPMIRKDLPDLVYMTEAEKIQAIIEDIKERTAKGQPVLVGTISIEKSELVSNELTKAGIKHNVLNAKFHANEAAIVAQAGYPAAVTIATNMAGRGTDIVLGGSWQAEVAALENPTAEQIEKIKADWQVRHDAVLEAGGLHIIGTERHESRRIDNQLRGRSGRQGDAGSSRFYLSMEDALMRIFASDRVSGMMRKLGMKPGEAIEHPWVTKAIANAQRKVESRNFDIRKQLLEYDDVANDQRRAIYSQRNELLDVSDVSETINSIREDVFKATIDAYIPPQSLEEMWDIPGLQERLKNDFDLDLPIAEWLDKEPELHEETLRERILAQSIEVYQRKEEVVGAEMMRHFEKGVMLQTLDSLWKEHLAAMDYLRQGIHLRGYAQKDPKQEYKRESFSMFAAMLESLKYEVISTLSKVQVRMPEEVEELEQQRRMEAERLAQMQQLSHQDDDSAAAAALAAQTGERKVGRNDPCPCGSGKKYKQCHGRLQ

SMILES | Percent Effect [1] [%] | Percent Effect [2] [%] | Percent Effect [3] [%] | Percent Effect (Trypanosoma cruzi) [%] | Percent Effect [4] [%] | Percent Effect [5] [%] | Percent Effect (Homo sapiens) [%] | Percent Effect [6] [%] | Percent Effect [7] [%] | Percent Effect [8] [%]
Cc1ccn(CCC(=O)N2CCOC(c3nc(-c4cccs4)no3)C2)n1 (stereo not given) | 1.88 | 9.33 | 1.5 | -5.52 | 4.42 | 8.7 | 7.42 | 2.12 | 10 | -26.2
CCN1CCN(c2ccc(CNC(=O)c3ccc(Cl)o3)cn2)CC1 | -0.96 | 21.3 | -3.96 | 2.41 | 6.21 | 18.4 | 0.841 | 7.89 | 15.4 | -10.4
CC(C)(C)c1nnc(CN2CCOC(Cn3cncn3)C2)o1 (stereo not given) | -3.4 | 17.9 | 1.77 | 9.67 | -6.56 | 4.18 | 8.6 | 4.31 | 18.1 | -4.15
CCc1nccn1C1CCCN(C(=O)c2csc(COC)n2)C1 (stereo not given) | -5.68 | 10.4 | 12.8 | -5.78 | -1.43 | 7.89 | 13.9 | 4.9 | 9.41 | -5.76
CC(C)c1nnc2n1CCN(C(=O)c1ccnc(N(C)C)c1)C2 | -5.81 | 10.7 | 7.33 | 0 | -5.76 | 16.9 | -3.26 | 3.68 | 10.3 | -12.4
COc1ccc(CN2CCN(C(C)=O)CC3(CC(=O)N(C)C3)C2)cc1 (stereo not given) | -0.72 | 14.3 | 1.28 | -0.375 | 2.28 | 6.44 | 4.32 | 12.6 | 20 | -6.64
CC1CN(CC(=O)NC2CCCC2)CCN1c1ccc2nncn2n1 (stereo not given) | -1.74 | 12.8 | 1.41 | 0.0939 | 4.1 | 15.8 | 12.2 | 7.18 | 20.5 | -1.24
Cc1ccc(NC2CCN(C(=O)c3cc(C(N)=O)cs3)CC2)nn1 | -3.49 | 2.67 | 2.8 | 1.41 | 0.444 | 7.55 | 21.6 | 1.58 | 5.13 | -4.07
CC(Nc1cccc(CN2CCOC2=O)c1)C(=O)N1CCNC1=O (stereo not given) | -10.4 | 7.69 | 2.33 | -5.16 | -2.46 | 2.3 | 28.2 | 2.39 | 8.43 | -2.72
Cc1nccn1-c1cccc(C2CCCN(C(=O)c3cc[nH]n3)C2)n1 (stereo not given) | 0.661 | 25.3 | -9.09 | 0.395 | -3.98 | 17.9 | 32.9 | 1.06 | 10 | -7.28
CCNC(=O)c1ccc(CNCc2c(C)nn(C)c2N(C)C)cc1 | -4.63 | 21.3 | 1.18 | 5.62 | -0.444 | 22.3 | 2.98 | 4.74 | 12.8 | -11.6
CCc1nc(CN2CCCN(C(=O)c3cn[nH]c3CC)CC2)cs1 | 0.744 | 17.9 | -17.5 | -0.282 | -6.97 | 10.2 | -6.8 | 6.22 | 13.2 | -6.17
COc1ccc(CN(C)CC(=O)NC2(C)CCS(=O)(=O)C2)cc1F (stereo not given) | 0.854 | 0 | 4.26 | -5.42 | 4.88 | 2.8 | 17.4 | -0.526 | 0 | -1.6
Cc1cc(C)n(CC2CCCCN2CCCS(N)(=O)=O)n1 (stereo not given) | 1.22 | 18.7 | -2.13 | -2.01 | 4.88 | 12.8 | 8.38 | -0.526 | 7.69 | -8.39
Cc1nc(C2CCN(C(=O)CO)CC2)cc(N2CCOCC2)n1 | -2.95 | 8.11 | 8.92 | 8.05 | 22 | 8.22 | -12.6 | 6.92 | 17.1 | 0.691
CN(C)c1cc(C(=O)N2CCN(c3cnccn3)CC2)ccn1 | -1.53 | 10.3 | 0.94 | 3.1 | 2.46 | 3.16 | 3.38 | 5.26 | 10.8 | -7.53
O=C(c1cc[nH]n1)N1CCCC(c2cccc(-n3ccnc3)n2)C1 (stereo not given) | -1.25 | 12 | 2.15 | -1.77 | 4.42 | 8.05 | 13.7 | 5.29 | 12.5 | -21.6
CCn1c(C)cc(C(=O)N2CCCC(n3nc(C)nc3C)C2)c1C (stereo not given) | -5.54 | 12.8 | -10.5 | 7.23 | -0.41 | 4.35 | 4.11 | 1.44 | 10.8 | -5.05
CN(C)c1cc2c(nn1)CCN(C(=O)Cc1noc3ccccc13)C2 | -0.898 | 0 | -2.79 | 6.85 | 2.87 | -0.427 | -24.3 | 4.31 | -1.21 | -2.37
Cc1cc(C)n(C2CCCN(C(=O)COCC(F)(F)F)C2)n1 (stereo not given) | -4.46 | 2.56 | 11.4 | 0.657 | 6.15 | -7.59 | -11.3 | 1.44 | -1.21 | -0.331
